Reference: PubChem BioAssay AID1159580 (chemical genetic matrix, 2015)
“And” between values parts separate entries of the source, which are not always exact repeats. Equal entries are not always repeated. The campaign covered roughly 5,500 compounds. About 2,000 (36%) were called active. Inconclusive results (about 18%) are left out. No stated cut-off is given here; in the data, active means normalized growth mostly below about 0.91 (no sharp cut-off); inconclusive means no clear call, values can overlap the other calls; inactive means mostly above about 0.92. The list shows a part of the results.

Assay: chemical genetic growth profiling, strain panel (AID 1159580);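 further: tested at 20 µM; growth read once vehicle control cultures reached saturation at 30 °C; 1 = growth at the plate median or of vehicle wells; lower values mean less growth of the strain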
Conditions: S. cerevisiae deletion strains, growth OD

Measured: normalized growth

CC(=O)OCC1=C(C(=O)O)N2C(=O)[C@@H](NC(=O)CSc3ccncc3)[C@H]2SC1
inactive: locus YAL013W, strain DEP1, active compounds read low 0.988 | locus YAL021C, strain ccr4, active compounds read low 1.02 | locus YAL026C, strain drs2, active compounds read low 1.02 | locus YAL030W, strain snc1, active compounds read low 1 | locus YBL061C, strain skt5, active compounds read low 1.04 | locus YBR009C, strain hhf1, active compounds read low 1.01 | locus YBR021W, strain FUR4, active compounds read low 1.02 | locus YBR023C, strain chs3, active compounds read low 1.04 | locus YBR171W, strain sec66, active compounds read low 1.02 | locus YBR229C, strain ROT2, active compounds read low 0.95 | locus YBR231C, strain swc5, active compounds read low 1.04 | locus YBR279W, strain paf1, active compounds read low 1.03 | locus YCL011C, strain gbp2, active compounds read low 1.01 | locus YCL016C, strain dcc1, active compounds read low 1.02 | locus YCL029C, strain bik1, active compounds read low 1 | locus YCL061C, strain MRC1, active compounds read low 1.01 | locus YCL069W, strain vba3, active compounds read low 1.02 | locus YCR088W, strain abp1, active compounds read low 1.02 | locus YDL005C, strain med2, active compounds read low 1.02 | locus YDL035C, strain GPR1, active compounds read low 0.959 | locus YDL040C, strain nat1, active compounds read low 1.02 | locus YDL074C, strain BRE1, active compounds read low 1 | locus YDL101C, strain DUN1, active compounds read low 0.988 | locus YDL185W, strain tfp1, active compounds read low 0.966 | locus YDL192W, strain arf1, active compounds read low 0.984 | locus YDR001C, strain nth1, active compounds read low 1.02 | locus YDR069C, strain doa4, active compounds read low 1.04 | locus YDR101C, strain arx1, active compounds read low 0.976 | locus YDR137W, strain rgp1, active compounds read low 1 | locus YDR159W, strain sac3, active compounds read low 1.03 | locus YDR162C, strain NBP2, active compounds read low 0.946 | locus YDR195W, strain ref2 1.03 | locus YDR297W, strain sur2, active compounds read low 1.02 | locus YDR318W, strain mcm21, active compounds read low 0.99 | locus YDR334W, strain swr1, active compounds read low 1.01 | locus YDR335W, strain msn5, active compounds read low 1.03 | locus YDR388W, active compounds read low 0.988 | locus YDR392W, strain spt3, active compounds read low 0.957 | locus YDR502C, strain sam2, active compounds read low 0.998 | locus YEL003W, strain gim4, active compounds read low 1.03 | locus YEL037C, strain rad23, active compounds read low 1 | locus YEL061C, strain CIN8 (second series), active compounds read low 1.05 | locus YEL061C, strain CIN8, active compounds read low 0.99 | locus YER015W, strain faa2, active compounds read low 1.01 | locus YER016W, strain bim1, active compounds read low 1.03 | locus YER110C, active compounds read low 0.991 | locus YER111C, strain swi4, active compounds read low 0.997 | locus YER155C, strain BEM2 (second series), active compounds read low 0.992 | locus YER155C, strain BEM2, active compounds read low 0.994 | locus YER167W, strain BCK2, active compounds read low 0.995 | locus YFR010W, strain ubp6, active compounds read low 1.02 | locus YGL078C, strain dbp3, active compounds read low 0.995 | locus YGL086W, strain mad1, active compounds read low 0.981 | locus YGL167C, strain pmr1, active compounds read low 1.03 | locus YGL173C, strain kem1, active compounds read low 1.03 | locus YGL227W, strain vid30, active compounds read low 1.01 | locus YGL240W, strain doc1, active compounds read low 1.03 | locus YGL248W, strain PDE1, active compounds read low 1.01 | locus YGL253W, strain hxk2, active compounds read low 1.02 | locus YGR078C, strain PAC10, active compounds read low 0.989 | locus YGR135W, strain pre9, active compounds read low 1.04 | locus YGR252W, strain gcn5, active compounds read low 1.02 | locus YHR013C, strain ard1, active compounds read low 1.03 | locus YHR027C, strain rpn1, active compounds read low 1.02 | locus YHR030C, strain SLT2, active compounds read low 0.983 and 0.995 | locus YHR079C, strain IRE1 (second series), active compounds read low 0.997 | locus YHR079C, strain IRE1, active compounds read low 1.01 | locus YHR094C, strain hxt1, active compounds read low 0.991 | locus YHR129C, strain ARP1, active compounds read low 0.984 | locus YHR142W, strain chs7, active compounds read low 1.03 | locus YHR200W, strain rpn10, active compounds read low 0.984 | locus YIL066C, strain RNR3, active compounds read low 0.969 | locus YIL073C, strain SPO22, active compounds read low 1.03 | locus YIL125W, strain kgd1, active compounds read low 0.984 | locus YIR030C, strain dcg1, active compounds read low 0.993 | locus YJL092W, strain hpr5, active compounds read low 1.02 | locus YJL095W, strain BCK1 (second series), active compounds read low 1.02 | locus YJL095W, strain BCK1, active compounds read low 1.05 and 0.991 | locus YJL115W, strain asf1, active compounds read low 1.03 | locus YJL129C, strain trk1, active compounds read low 1.01 | locus YJL134W, strain LCB3, active compounds read low 0.991 | locus YJL154C, strain vps35, active compounds read low 1.02 | locus YJL164C, strain tpk1, active compounds read low 1.01 | locus YJL166W, strain qcr8, active compounds read low 1.03 | locus YJL168C, strain set2, active compounds read low 0.99 | locus YJL187C, strain SWE1 (second series), active compounds read low 1 | locus YJL187C, strain SWE1, active compounds read low 1.02
